# Screening results deposited in PubChem by National Center for Advancing Translational Sciences (NCATS).
# Rows were chosen to be rich in hits. Some 12% of all compounds tested hit in one or more screens of this group.
# Sfp inh – Sfp phosphopantetheinyl transferase inhibition; Q9F4F7; Biochemical Sfp PPTase activity, qHTS; Potency, µM, for the others: largest response in the series, negative = inhibition, hits mostly inhibitors; actives 3.5% (n = 310,000);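 note: the enzyme is Sfp with the accession as filed and its product quenches rhodamine fluorescence; 0% = enzyme reaction without inhibitor and -100% = no enzyme wells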
#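 Fluorescence-quenching assay: 15 nM Sfp-PPTase preincubated 15 min at room temperature with compound, then 5 uM rhodamine-CoA and 12.5 uM BHQ-2-labelled YbbR peptide added. Fluorescence (ex 525/em 598 nm) read at start and after 30 min; difference gives rate.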
# BAZ2B block – BAZ2B (human) inhibition. Q9UIF8. AlphaScreen BAZ2B-H3K14Ac peptide displacement. Potency, µM (series often up to 114 µM), for the others: at the top dose activity change, negative = inhibition, most hits filed as inhibitors. actives 4.4% (n = 360,000). AID 504333; note: % is set by controls: 0 for no effect and ±100 for the full control effect; nearly all actives have a fitted effect of over 60% in size
#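 AlphaScreen luminescence quantifies BAZ2B engagement of H3K14Ac peptide; the protein and biotinylated peptide are both at 50 nM final, buffer PBS pH 7.4 with 0.01% Tween-20, all steps at room temperature.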
# JMJD2A Tudor inh – blocks the human JMJD2A Tudor domain; O75164; AlphaScreen JMJD2A-Tudor / H3K4me3 peptide binding; Potency, µM (doses to about 114 µM), without a hit: at the highest dose activity change, negative = inhibition, usual class: inhibitors; actives 4.4% (n = 390,000); note: % is set by controls: 0 for no effect and ±100 for the full control effect; nearly all actives have a fitted effect of over 50% in size
# G9a inh – G9a (human) methyltransferase inhibition. Q96KQ7. G9a H3K9 monomethylation, AlphaScreen, 2 h. Potency, µM (highest dose often 102 µM), for the others: top-dose activity, negative = inhibition, hits mostly inhibitors. actives 8.8% (n = 350,000). AID 504332; note: % is set by controls: 0 for no effect and ±100 for the full control effect; nearly all actives have a fitted effect of over 75% in size
#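 Compounds were preincubated with 20 nM G9a for 15 min, after which biotinylated H3K9 peptide (500 nM) and SAM (20 uM) started a 2 h room-temperature reaction. Monomethylated product was quantified by antibody-based AlphaScreen chemiluminescence.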
# HP1b chromo inh – HP1-beta chromodomain-methylated histone interaction inhibition; AID 540317; Potency, µM (highest dose often 114 µM), for the others: top-dose activity change, negative = inhibition, usual class: inhibitors; P83916; actives 0.56% (n = 390,000); AlphaScreen HP1-beta / biotin-H3K9me3 peptide binding; note: nearly all actives have a fitted effect of over 70% in size
#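 Compound inhibition of the preformed complex between 50 nM HP1-beta and 50 nM biotinylated H3K9me3 peptide was read by AlphaScreen. Buffer was PBS pH 7.4 with 0.01% Tween-20. Incubations ran 30 min at room temperature, with 10 ug/mL donor/acceptor beads.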
# An asterisk follows results filed as active; u = inconclusive; x = not tested or not shown; [ ] = dose if it differs, or a comment. Calls come from the whole dose curve; as a rule, active = well fitted curve in the direction sought with a large enough effect; inconclusive = small, poorly fitted or top-dose-only effect, or another doubt; inactive = no such curve, though single readings can be large; an effect the other way counts as inactive or inconclusive. Potency is the fitted concentration of half-maximal effect.
SMILES,Sfp inh,BAZ2B block,JMJD2A Tudor inh,G9a inh,HP1b chromo inh
CCOc1ccccc1N1C(=O)c2ccccc2N/C1=C\N1CCN(C(=O)c2ccco2)CC1,x,x,-13%,x,69%
Cc1cc(C(C)(C)C)ccc1OCCCCN1CCCC1,5%,-29%,7.1µM*,u,-4%
O=C(CSc1nc(-c2ccco2)nc2cc(=O)[nH]n12)Nc1ccccc1F,x,-3%,-13%,u,26%
Cc1ccccc1Nc1oc(-c2ccccc2)nc1-c1cccs1,-16%,x,x,x,x
O=C(CCS(=O)CCC(=O)NCc1ccccc1)NCc1ccccc1,13%,-38%,-4%,50µM*,40%
Cc1cccc(N(CC(=O)NCCSCc2ccco2)S(=O)(=O)c2ccccc2)c1,56µM*,u,u,17%[12.7 µM],9%
C=CCOc1ccc(/C=C2\C(=N)N3N=C(S(=O)(=O)CC)SC3=NC2=O)cc1OC,19%,u,-12%,2%[59 µM],11%
CCOc1ccc(-c2csc(NNC3=NCCCCC3)n2)cc1,10µM*,50µM*,-8%[11.4 µM],7.9µM*,u
O=C1c2ccccc2NC(c2cccc(F)c2)N1Cc1ccco1 (stereo unspecified),-19%,56µM*,-25%,u,13%
O=C(Nc1cc(Cl)ccc1N1CCOCC1)c1ccc(Br)o1,-6%,u,-3%,25µM*,22%
COc1ccc(-n2cnnc2SC(C)c2nc3sc(C)c(C)c3c(=O)[nH]2)cc1 (stereo unspecified),89µM*,2%,x,u,x
Cc1cc(C)cc(N(C(=O)c2csnn2)C(C(=O)NC2CCCC2)c2ccccn2)c1 (stereo unspecified),8%,7%,-6%,54%,26%
COc1cc(CN2CCN(C(O)(c3ccccc3)c3ccccc3)CC2)cc(OC)c1OC,-6%,u,25µM*,x,-13%
CCOc1ccc(C(=O)Nc2cccc(C)n2)cc1,4%,-9%,-23%[11.4 µM],50µM*,30%
COc1ccc(NC(=S)NCc2cccn2C)cc1,u,35µM*,-31%,50µM*,-21%
COCCCn1c(=S)[nH]c2ncccc2c1=O,11%,-30%,u,45µM*,32%
COC(=O)NC(/C(C(=O)OC)=C(\C)NCc1ccccc1)c1cccc(F)c1 (stereo unspecified),-19%,x,x,x,x
NC(=O)C1(N2CCCCC2)CCN(C(=O)Nc2ccc(F)cc2F)CC1,x,-5%,-14%,-7%[59 µM],30%
CCOC(=O)N1CCN(c2ncnc3c2[nH]c2ccc(OC)cc23)CC1,3%,4%,-7%,15%[2.33 µM],22%
O=S1(=O)c2ccccc2N(Cc2ccc(Cl)cc2F)c2ccccc21,x,-14%,-16%,10%[59 µM],28%
CCN(CC)C(=O)Cn1cc(SCC(=O)Nc2ccccc2C)c2ccccc21,x,-10%,-11%,-15%[59 µM],56%
COc1ccc(CN2CCCN(C)CC2)c(OC)c1C,79µM*,u,8.9µM*,x,u
N#Cc1c(N)nc2c(c1-c1cccnc1)CCCCC2,-3%,9%,2%,-7%,34%
O=c1c(-c2ccc(Cl)cc2)nc2cnc(N3CCOCC3)nc2n1C1CC1,12%,x,x,-10%[12.7 µM],x
CCNC(=S)N1CCN(C(c2ccccc2)c2ccccc2)CC1,-8%,-1%,-34%,-12%[59 µM],16%
SMILES,Sfp inh,BAZ2B block,JMJD2A Tudor inh,G9a inh,HP1b chromo inh
O=C(CN1CCN(c2ccccc2O)CC1)Nc1ccc(S(=O)(=O)N2CCCCCC2)cc1,x,-6%,-23%,45µM*,2%
O=C(CSc1ncn[nH]1)N1N=C2/C(=C/c3ccccc3)CCCC2C1c1ccccc1 (stereo unspecified),2%,-25%,u,11µM*,9%
Oc1ccccc1-c1nc(NCc2ccco2)c2ccccc2n1,u,-12%,-20%,5%[12.7 µM],13%
CCc1nnc(NS(=O)(=O)c2ccc(NC(=S)NC(=O)c3ccc(OC)c(OC)c3)cc2)s1,-27%,-35%,-22%,u,2%
COc1ccc(OCCN2CCOCC2)cc1,-7%,u,50µM*,32µM*,u
CCOC(=S)N/C(=N\S(=O)(=O)c1ccccc1)c1ccccc1,18µM*,11%,-7%,10µM*,u
O=C(/C=C/c1ccccc1)NCCO,16%,x,x,-9%[12.7 µM],x
CC(=O)N1CCc2ccccc2C1CC(=O)O (stereo unspecified),-1%,u,-1%,-33%,36%
Cc1ccccc1CSc1cn(CCNC(=O)c2cccs2)c2ccccc12,x,u,-10%,-36%[59 µM],27%
O=C(COc1coc(CN2CCc3ccccc32)cc1=O)N1CCCCC1,x,-5%,-22%,71µM*,9%
O=C(O)/C=C/c1ccc2ccccc2n1,1%,3%,-10%,-4%[59 µM],27%
Cc1cc(-c2n[nH]c(=S)n2/N=C/c2cccs2)n[nH]1,-2%,-38%,6.3µM*,0.35µM*,7%
N#CCSc1ccsc1C(=O)Nc1ccc(F)cc1,u,4%,-8%,7.9µM*,u
O=S(=O)(c1ccc(NC(=S)N2CCN(c3ccc(O)cc3)CC2)cc1)N1CCOCC1,-18%,x,u,20µM*,-30%
O=C(Nc1ccc(F)c(Cl)c1)NC1CC1,-12%,11%,-7%,5%,30%
O=C(Nc1ccc([N+](=O)[O-])cc1Cl)c1ccccc1O,x,x,u,x,2%
O=c1oc2ccc3ccccc3c2cc1-c1nnc(Nc2cccc(C(F)(F)F)c2)s1,x,2%,-11%,u,12%
COc1ccc(NC(=O)CSc2nnc(Cc3cccn3C)n2-c2ccc(F)cc2)cc1OC,u,50µM*,-35%,u,5%
CC1CCCCC1NC(=O)CN1C(=O)NC(C)(c2cccc(Br)c2)C1=O (stereo unspecified),x,10%,-13%,0%[2.33 µM],31%
CCOc1cccc(/C=N/NC(=O)c2cc(-c3cccn3C)n[nH]2)c1O,3%,50µM*,u,48%[0.501 µM],u
CCOC(=O)Cc1csc(NC(=O)CN2CCN(c3ccccc3)CC2)n1,18%,-6%,-10%,-7%[0.501 µM],25%
O=C(OCC1CCCO1)c1ccc2c(c1)N(Cc1ccccc1)C(=O)c1ccccc1S2(=O)=O (stereo unspecified),x,0%,-16%,0%[59 µM],18%
Cc1ccccc1-c1cn(-c2ccccc2)c(=S)[nH]1,u,u,u,1.4µM*,-19%
